The record followed here is PubChem BioAssay (NCI).

Each structure is given as a SMILES string. The panel holds about 83,000 compounds, 20% with a hit somewhere; the sample as a whole holds those more often.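 Cells were grown in 96-well plates and exposed to the test compound at a single concentration for 48 hours; results are reported as percent growth, with values below 10 considered active.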 Values without a mark were called inactive. Activity calls are given as the source filed them.

Test in all cases: NCI-60 one-dose screen, 48 h (100 = growth as untreated, 0 = no growth, -100 = all killed)
Holding throughout (settings): 10 µM unless noted

For assay [1], the system named is DU-145 prostate.
The subject of assay [2] is MALME-3M melanoma.
Assay [3] deals with MDA-MB-231 breast.
Assay [4] deals with RXF 393 renal.
Assay [5] relates to SF-268 CNS.
The test system of assay [6] is SF-295 CNS.
Assay [7] relates to SF-539 CNS.
Assay [8] relates to UACC-257 melanoma.
For assay [9], the system named is M14 melanoma.

In the case of `Cc1cc2cc3ccc(N(C)C)cc3nc2cc1N`, the growth was -50.3% (active) in [1]; -5.97% (active) in [2]; -18.4% (active) in [3]; -38% (active) in [4]; 0.225% (active) in assay [5]; 2.71% (active) in assay [6]. The growth was -4.96% (active) in [7], -1.21% (active) in [8] and -13.4% (active) in [9].

For the compound `COc1ccc(C(=O)c2nc3ccccc3n2CC(=O)c2ccc(Cl)cc2)cc1`, the growth in assay [1] is 35.2%; in assay [2] it was 46%; in [3], 35.6%; in assay [4], 27.8%; in [5], 41.7%; in assay [6], 10.2%. Moreover, the growth in [7] is 16.4%; in assay [8] it was 37.4%; in assay [9], 7.42% (active).

On to `C#Cc1cccc(NC(=O)c2cccc(NC(=O)CCl)c2)c1`, for which the growth in assay [1] is 4.82% [8.25 µM] (active); in assay [2] it was -80.3% [8.25 µM] (active); in assay [3] it was -80.5% [8.25 µM] (active); in assay [4], -20.9% [8.25 µM] (active); in [5], 8.4% [8.25 µM] (active); in assay [6] it was 21.9% [8.25 µM]. The growth in assay [7] is -97.1% [8.25 µM] (active); in assay [8] it was 28.1% [8.25 µM]; in assay [9] it was 0.864% [8.25 µM] (active).

For the compound `O=C1c2cccc3c(-c4ccc5c(c4)ncn5C4CCCCC4)ccc(c23)C(=O)N1c1nc2ccccc2s1`, the growth in assay [1] is 105%; in assay [2], 93%; in assay [3], 74%; in assay [4], 105%; in [5], 94.1%; in assay [6], 90.4%. Further, the growth in assay [7] is 95.7%; in assay [8], 101%; in [9], 93.8%.

In the case of `O=C1Nc2ccccc2/C1=C\c1c(-c2ccc(F)cc2)nc2ccccn12`, the growth in assay [1] is 94.5%; in [2], 73.7%; in assay [3], 60.2%; in [4], 67%; in assay [5] it was 77.7%; in [6], 59.9%. Moreover, the values for the growth in assay [7], in assay [8] and in assay [9] were 78%, 102% and 53.2%, respectively.

On to `N=C1C(c2nc3ccccc3s2)=C(O)CN1c1cc(Cl)cc(Cl)c1`, for which the growth was 86.6% in [1]; 63.8% in assay [2]; 66.4% in [3]; 63.9% in [4]; 173% in assay [5]; 88.2% in assay [6]. Further, the growth in [7] is 46.9%; in assay [8], 74.4%; in [9] it was 69%.

On to `Cc1nnc2c(Cc3ccccc3)nc3ccccc3n12`, for which the growth was 97.7% in [1]; 109% in assay [2]; 96.1% in [3]; 95.4% in [4]; 89.9% in [5]; 99.7% in [6]. Also, the results for the growth in [7], in assay [8] and in assay [9] were 95.8%, 104% and 99%, respectively.

On to `COc1cc(NC(=O)CSc2nc3ccc(C)cc3c(=O)n2Cc2ccccc2)cc(OC)c1OC`, for which the growth in assay [1] is 80.7%; in assay [2], 49.8%; in [3], 35.5%; in [4], 24.3%; in assay [5], 69.1%; in assay [6] it was 79.9%. Further, the growth is 11.8% in assay [7], 61.3% in assay [8] and 65.6% in assay [9].

Turning to `Cc1ccc(C(=O)/C(=C\c2ccc([N+](=O)[O-])cc2)S(=O)Cc2ccc(F)cc2)cc1` (stereo not given), the growth in assay [1] was 18.6%; in assay [2], -3.22% (active); in assay [3] it was 11%; in assay [4] it was -80% (active); in assay [5], 19.5%; in [6] it was 62.5%. In addition, the growth in assay [7] was 15.4%; in assay [8], 91.6%; in assay [9], 28.2%.

`Nc1c(S(=O)(=O)O)cc2c3c(cccc13)C(=O)OC2=O`: the growth was 140% in assay [1]; 112% in assay [2]; 103% in [3]; 131% in assay [4]; 109% in assay [5]; 117% in [6]. Moreover, the growth in assay [7] is 100%; in assay [8], 78.8%; in assay [9] it was 102%.

Consider `COc1ccc(-c2nc3sccn3c2/C=C/C(=O)c2ccc3c(c2)OCO3)cc1`, for which the growth in [1] was 113%; in assay [2] it was 84.6%; in [3], 76.3%; in [4], 117%; in assay [5], 100%; in assay [6] it was 97.1%. The growth is 84.6% in assay [7], 95.8% in assay [8] and 103% in assay [9].

Regarding `N#Cc1c(-c2ccccc2)nc2c(c(-c3ccccc3)nn2-c2ccccc2)c1-c1ccc(O)cc1`, the growth in assay [1] is 49.4%; in assay [2] it was 43.8%; in [3], 23.8%; in assay [4], -17.6% (active); in assay [5], 55.5%; in assay [6], -43.1% (active). The growth is 23.3% in assay [7], 71.3% in assay [8] and 56.4% in assay [9].

For `CC[C@]12C=CCN3CC[C@@]4(c5cc(NC(=O)CCC(=O)O[C@H]6CC[C@H]7[C@@H]8CCC9=CC(=O)CC[C@@H]9[C@H]8CC[C@]67C)c(OC)cc5N(C)[C@H]4[C@@](O)(C(=O)OC)[C@@H]1OC(C)=O)[C@@H]32`, the growth in assay [1] is 82.2%; in [2] it was 98.9%; in [3], 68.5%; in [4], 82.7%; in assay [5], 74.4%; in [6], 86.3%. The growth in assay [7] is 94.8%; in assay [8], 76.2%; in assay [9], 77.1%.

Turning to `COc1ccc(Cc2cnc(NC(=O)c3ccc4c(c3)OCCO4)s2)cc1`, the growth is 14.9% in [1]; 55.4% in assay [2]; 37.1% in assay [3]; 19.5% in [4]; 34.8% in assay [5]; 10.5% in assay [6]. Further, the growth was -1.94% (active) in [7], 46.4% in [8] and 15.6% in [9].

As to `CCc1c2c(nc3ccc(OCc4ccc(B(O)O)cc4)cc13)-c1cc3c(c(=O)n1C2)COC(=O)[C@]3(O)CC`, the growth is 9.26% (active) in assay [1]; -7.08% (active) in assay [2]; 28.8% in assay [3]; -45.5% (active) in assay [4]; 7.54% (active) in [5]; 1.47% (active) in assay [6]. In addition, the growth in assay [7] is -7.49% (active); in assay [8] it was -12.2% (active); in assay [9] it was 1.07% (active).
